The values below come from publication PMC7862700, “An all-to-all approach to the identification of sequence-specific readers for epigenetic DNA modifications on cytosine”.

What all share (test): DAPPL (digital affinity profiling via proximity ligation, sequencing); 10 mM Tris-HCl pH 7.5, 50 mM NaCl, 1 mM DTT, 4% glycerol, room temperature, 30 min; GST-TFs on glutathione beads, 16-mer random dsDNA library, 0.1% formaldehyde crosslink after washing; high values mean tight binding
The target in one experiment is T1, FLI1 (Homo sapiens, UniProt Q01543 1-452).
T1 sequence: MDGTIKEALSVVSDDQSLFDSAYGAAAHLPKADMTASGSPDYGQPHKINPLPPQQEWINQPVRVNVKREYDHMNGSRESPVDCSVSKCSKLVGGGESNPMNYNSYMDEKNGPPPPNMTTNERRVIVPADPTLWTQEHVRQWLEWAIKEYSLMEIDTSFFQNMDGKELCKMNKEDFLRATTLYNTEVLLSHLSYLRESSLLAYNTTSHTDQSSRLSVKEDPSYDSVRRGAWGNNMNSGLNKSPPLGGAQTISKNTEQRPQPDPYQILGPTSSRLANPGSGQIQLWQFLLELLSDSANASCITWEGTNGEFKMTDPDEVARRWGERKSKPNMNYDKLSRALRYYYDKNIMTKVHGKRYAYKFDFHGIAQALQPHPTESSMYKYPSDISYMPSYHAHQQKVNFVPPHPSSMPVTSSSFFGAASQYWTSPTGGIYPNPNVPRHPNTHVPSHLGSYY
The conditions noted are these: protein: recombinant; tags: N-terminal GST; dsDNA, one strand shown. In outline:
(§1)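 Pools were built from human transcription factors expressed in yeast as GST fusions, captured on glutathione beads and DNA-barcoded, along with a tag-only sample. Incubation with 200 nmole of a 16-mer random double-stranded DNA library lasted 30 min at room temperature in Tris/NaCl/DTT/glycerol buffer, and was followed by washing, 0.1% formaldehyde crosslinking, proximity ligation, PCR amplification and Illumina NextSeq500 sequencing. Binding signal is the quotient of each hexamer's read frequency for a factor and its frequency for the tag-only sample.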

The target in the next experiment is T2, ELK1 (Homo sapiens, UniProt P19419 1-428).
T2 sequence: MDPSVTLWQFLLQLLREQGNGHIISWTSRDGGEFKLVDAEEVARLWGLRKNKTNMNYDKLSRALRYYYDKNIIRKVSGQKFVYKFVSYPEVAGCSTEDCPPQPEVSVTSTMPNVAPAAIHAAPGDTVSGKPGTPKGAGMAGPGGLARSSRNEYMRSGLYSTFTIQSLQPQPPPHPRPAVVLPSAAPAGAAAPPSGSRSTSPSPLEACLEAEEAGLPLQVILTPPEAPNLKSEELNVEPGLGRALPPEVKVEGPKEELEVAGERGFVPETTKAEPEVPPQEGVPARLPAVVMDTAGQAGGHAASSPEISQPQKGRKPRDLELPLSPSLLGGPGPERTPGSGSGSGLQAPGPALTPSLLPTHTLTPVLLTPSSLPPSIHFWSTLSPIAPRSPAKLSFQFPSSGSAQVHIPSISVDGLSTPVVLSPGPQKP
Conditions: protein: recombinant; tags: N-terminal GST; dsDNA, one strand shown. In outline: as §1

A further experiment deals with T3, GABPA (Homo sapiens, UniProt Q06546 1-454).
T3 sequence: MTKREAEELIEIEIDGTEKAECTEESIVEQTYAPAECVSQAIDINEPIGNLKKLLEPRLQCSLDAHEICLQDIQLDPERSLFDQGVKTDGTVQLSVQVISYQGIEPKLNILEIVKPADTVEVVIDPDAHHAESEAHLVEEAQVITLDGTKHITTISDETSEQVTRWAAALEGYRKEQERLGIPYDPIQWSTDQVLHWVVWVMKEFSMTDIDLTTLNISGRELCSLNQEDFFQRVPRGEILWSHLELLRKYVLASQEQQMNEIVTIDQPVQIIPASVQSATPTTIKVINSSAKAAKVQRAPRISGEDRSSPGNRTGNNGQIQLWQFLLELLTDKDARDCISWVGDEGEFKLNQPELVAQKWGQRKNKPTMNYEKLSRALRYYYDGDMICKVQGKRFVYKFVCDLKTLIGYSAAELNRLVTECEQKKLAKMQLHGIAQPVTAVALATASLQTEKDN
Conditions: protein: recombinant; tags: N-terminal GST; dsDNA, one strand shown. In outline: as §1

The next experiment deals with T4, ERG (Homo sapiens, UniProt P11308 1-479).
T4 sequence: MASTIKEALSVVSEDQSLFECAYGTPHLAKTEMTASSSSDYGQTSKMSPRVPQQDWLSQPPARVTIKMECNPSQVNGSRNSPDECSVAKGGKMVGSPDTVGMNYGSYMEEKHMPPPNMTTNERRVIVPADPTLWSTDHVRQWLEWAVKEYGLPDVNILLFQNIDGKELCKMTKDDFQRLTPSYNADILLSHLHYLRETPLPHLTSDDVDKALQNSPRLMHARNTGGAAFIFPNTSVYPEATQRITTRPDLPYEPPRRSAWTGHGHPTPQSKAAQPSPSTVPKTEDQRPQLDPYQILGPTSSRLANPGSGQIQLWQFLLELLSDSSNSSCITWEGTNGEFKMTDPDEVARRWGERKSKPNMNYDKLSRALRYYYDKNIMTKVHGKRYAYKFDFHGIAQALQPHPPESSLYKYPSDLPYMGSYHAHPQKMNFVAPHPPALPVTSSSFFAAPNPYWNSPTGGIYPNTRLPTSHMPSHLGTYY
The conditions noted are these: protein: recombinant; tags: N-terminal GST; dsDNA, one strand shown. In outline: as §1

The target in the next experiment is ELF1 (Homo sapiens, UniProt P32519 1-619). The conditions noted are these: protein: recombinant; tags: N-terminal GST; dsDNA, one strand shown. Summed up:
as §1

A further experiment has as its target T5, EHF (Homo sapiens, UniProt Q9NZC4 1-300).
T5 sequence: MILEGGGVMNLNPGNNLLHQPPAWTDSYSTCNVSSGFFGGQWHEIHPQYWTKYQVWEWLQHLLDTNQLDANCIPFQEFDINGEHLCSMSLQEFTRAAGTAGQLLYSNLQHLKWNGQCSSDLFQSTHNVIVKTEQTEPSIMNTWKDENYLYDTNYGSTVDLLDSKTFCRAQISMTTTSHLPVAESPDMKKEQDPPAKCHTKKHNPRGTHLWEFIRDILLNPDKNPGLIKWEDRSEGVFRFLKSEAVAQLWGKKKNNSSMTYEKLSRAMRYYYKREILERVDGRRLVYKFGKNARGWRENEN
Conditions: protein: recombinant; tags: N-terminal GST; dsDNA, one strand shown. In outline: as §1

The target in another experiment is SPI1 (Homo sapiens, UniProt P17947 1-270). The conditions noted are these: protein: recombinant; tags: N-terminal GST; dsDNA, one strand shown. Summed up: as §1
In another experiment the target is SPIB (Homo sapiens, UniProt Q01892 1-262). The conditions noted are these: protein: recombinant; tags: N-terminal GST; dsDNA, one strand shown. In outline: as §1
SPIB, sequence (Q01892 whole entry): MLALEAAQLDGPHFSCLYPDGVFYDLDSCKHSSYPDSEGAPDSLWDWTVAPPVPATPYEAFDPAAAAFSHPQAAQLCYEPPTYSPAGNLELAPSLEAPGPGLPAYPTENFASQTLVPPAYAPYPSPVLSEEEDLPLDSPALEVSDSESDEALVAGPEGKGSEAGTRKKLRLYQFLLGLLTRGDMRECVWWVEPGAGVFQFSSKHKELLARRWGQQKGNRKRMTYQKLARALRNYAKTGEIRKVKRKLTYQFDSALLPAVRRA
The target of another experiment is T6, ELK3 (Homo sapiens, UniProt P41970 1-407).
T6 sequence: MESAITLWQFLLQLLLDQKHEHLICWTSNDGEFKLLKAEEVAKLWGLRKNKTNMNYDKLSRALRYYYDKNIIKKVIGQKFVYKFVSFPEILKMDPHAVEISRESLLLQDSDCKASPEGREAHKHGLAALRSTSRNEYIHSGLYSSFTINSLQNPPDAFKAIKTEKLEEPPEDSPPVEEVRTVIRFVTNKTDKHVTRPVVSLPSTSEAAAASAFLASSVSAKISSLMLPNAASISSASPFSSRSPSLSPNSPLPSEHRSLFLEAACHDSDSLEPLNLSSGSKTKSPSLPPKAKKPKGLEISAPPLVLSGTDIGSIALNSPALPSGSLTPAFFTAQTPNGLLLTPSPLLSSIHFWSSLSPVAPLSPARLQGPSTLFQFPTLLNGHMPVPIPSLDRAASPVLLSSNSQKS
Conditions: protein: recombinant; tags: N-terminal GST; dsDNA, one strand shown. Summed up: as §1

The next experiment addresses T7, FEV (Homo sapiens, UniProt Q99581 1-238).
T7 sequence: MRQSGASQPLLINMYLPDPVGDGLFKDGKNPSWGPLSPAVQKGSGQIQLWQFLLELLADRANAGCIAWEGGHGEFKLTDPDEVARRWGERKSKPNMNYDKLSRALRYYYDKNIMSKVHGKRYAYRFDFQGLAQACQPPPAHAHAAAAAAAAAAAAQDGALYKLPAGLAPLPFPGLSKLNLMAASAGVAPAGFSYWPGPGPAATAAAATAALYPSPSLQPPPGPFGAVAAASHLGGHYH
Conditions: protein: recombinant; tags: N-terminal GST; dsDNA, one strand shown. In outline:
as §1

The target of another experiment is ETV5 (Homo sapiens, UniProt P41161 1-510). Conditions: protein: recombinant; tags: N-terminal GST; dsDNA, one strand shown. In outline: as §1
ETV5, sequence (P41161 whole entry): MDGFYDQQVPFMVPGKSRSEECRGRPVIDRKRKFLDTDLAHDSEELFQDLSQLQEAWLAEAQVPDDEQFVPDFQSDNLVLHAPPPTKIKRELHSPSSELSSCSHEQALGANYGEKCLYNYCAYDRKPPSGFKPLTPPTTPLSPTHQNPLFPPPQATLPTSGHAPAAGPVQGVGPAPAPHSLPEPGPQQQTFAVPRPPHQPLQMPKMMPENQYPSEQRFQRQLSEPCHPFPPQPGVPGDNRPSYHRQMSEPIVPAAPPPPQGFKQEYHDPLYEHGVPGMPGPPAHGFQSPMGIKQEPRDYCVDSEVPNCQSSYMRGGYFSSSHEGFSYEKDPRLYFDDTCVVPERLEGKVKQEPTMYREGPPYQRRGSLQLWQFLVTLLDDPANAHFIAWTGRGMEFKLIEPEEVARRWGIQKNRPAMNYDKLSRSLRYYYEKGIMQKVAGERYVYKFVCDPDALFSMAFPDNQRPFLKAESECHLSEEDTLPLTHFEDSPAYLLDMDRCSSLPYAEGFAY
A further experiment concerns the target HSF1 (Homo sapiens, UniProt Q00613 1-529). Conditions: protein: recombinant; tags: N-terminal GST; chain copies: 3; dsDNA, one strand shown. In outline: as §1
In a further experiment the target is T8, SPIC (Homo sapiens, UniProt Q8N5J4 1-248).
T8 sequence: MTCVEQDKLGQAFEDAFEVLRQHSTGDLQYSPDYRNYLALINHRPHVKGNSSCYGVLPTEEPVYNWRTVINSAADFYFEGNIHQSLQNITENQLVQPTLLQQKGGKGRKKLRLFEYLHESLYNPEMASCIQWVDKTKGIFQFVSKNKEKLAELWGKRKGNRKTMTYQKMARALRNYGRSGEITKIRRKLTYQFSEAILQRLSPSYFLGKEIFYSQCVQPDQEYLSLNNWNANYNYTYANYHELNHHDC
Conditions: protein: recombinant; tags: N-terminal GST; dsDNA, one strand shown. In outline: as §1

The target of a further experiment is ELF4 (Homo sapiens, UniProt Q99607 1-663). Conditions: protein: recombinant; tags: N-terminal GST; dsDNA, one strand shown. In outline: as §1
ELF4, sequence (Q99607 whole entry): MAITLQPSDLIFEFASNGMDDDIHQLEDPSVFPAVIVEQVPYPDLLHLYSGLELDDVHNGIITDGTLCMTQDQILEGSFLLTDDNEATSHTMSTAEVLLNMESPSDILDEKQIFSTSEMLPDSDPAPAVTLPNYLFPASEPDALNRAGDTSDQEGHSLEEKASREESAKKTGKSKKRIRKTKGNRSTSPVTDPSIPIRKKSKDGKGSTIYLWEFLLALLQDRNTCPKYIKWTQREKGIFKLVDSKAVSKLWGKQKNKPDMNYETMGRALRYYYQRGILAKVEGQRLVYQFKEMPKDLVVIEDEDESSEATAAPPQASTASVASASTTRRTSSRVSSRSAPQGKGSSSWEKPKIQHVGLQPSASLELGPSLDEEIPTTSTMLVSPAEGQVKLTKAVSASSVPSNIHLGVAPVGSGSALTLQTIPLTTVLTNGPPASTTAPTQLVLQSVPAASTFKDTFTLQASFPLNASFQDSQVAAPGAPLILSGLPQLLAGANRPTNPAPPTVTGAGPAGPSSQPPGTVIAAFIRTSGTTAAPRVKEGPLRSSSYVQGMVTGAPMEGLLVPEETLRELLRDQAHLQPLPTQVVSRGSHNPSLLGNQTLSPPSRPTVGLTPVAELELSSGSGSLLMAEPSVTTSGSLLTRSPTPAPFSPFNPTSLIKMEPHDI
The target of another experiment is T9, ELK4 (Homo sapiens, UniProt P28324-2 1-405).
T9 sequence: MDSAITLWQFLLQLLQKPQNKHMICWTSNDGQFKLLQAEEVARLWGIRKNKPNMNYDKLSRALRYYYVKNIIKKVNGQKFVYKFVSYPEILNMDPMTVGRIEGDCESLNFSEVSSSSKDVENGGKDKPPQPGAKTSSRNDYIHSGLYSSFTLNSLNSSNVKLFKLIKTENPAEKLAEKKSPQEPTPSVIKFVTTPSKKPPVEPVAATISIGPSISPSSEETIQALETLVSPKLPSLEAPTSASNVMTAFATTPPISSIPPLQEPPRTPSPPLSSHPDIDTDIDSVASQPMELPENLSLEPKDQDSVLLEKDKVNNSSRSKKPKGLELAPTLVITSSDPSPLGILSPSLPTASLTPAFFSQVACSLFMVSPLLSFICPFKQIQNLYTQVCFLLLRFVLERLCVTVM
Conditions: protein: recombinant; tags: N-terminal GST; dsDNA, one strand shown. Summed up:
as §1

A further experiment addresses T10, ETV2 (Homo sapiens, UniProt O00321 1-342).
T10 sequence: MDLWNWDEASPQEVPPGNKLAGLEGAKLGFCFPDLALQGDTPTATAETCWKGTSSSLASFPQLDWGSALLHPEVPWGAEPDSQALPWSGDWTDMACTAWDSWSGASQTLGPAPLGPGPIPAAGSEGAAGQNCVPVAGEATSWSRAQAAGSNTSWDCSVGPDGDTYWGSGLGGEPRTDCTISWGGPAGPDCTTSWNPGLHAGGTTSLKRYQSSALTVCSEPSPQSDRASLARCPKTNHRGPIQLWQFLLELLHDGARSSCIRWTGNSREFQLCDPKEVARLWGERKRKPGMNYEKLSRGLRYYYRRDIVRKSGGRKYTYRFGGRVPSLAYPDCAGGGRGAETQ
Conditions: protein: recombinant; tags: N-terminal GST; dsDNA, one strand shown. In outline:
as §1

Another experiment has as its target T11, ELF3 (Homo sapiens, UniProt P78545 1-371).
T11 sequence: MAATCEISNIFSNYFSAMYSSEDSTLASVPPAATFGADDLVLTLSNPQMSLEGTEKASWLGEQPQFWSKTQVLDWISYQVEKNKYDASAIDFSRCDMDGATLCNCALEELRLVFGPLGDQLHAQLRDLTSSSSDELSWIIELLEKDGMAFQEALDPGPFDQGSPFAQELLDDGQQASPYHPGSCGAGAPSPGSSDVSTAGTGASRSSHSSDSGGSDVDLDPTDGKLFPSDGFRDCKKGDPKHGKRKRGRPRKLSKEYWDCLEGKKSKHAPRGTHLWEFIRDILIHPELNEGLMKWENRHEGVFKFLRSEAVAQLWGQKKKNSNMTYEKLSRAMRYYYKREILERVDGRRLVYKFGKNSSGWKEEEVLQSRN
Conditions: protein: recombinant; tags: N-terminal GST; dsDNA, one strand shown. Summed up: as §1

In another experiment the target is CRX (Homo sapiens, UniProt O43186 1-299). The conditions noted are these: protein: recombinant; tags: N-terminal GST; dsDNA, one strand shown. Summed up: as §1
CRX, sequence (O43186 whole entry): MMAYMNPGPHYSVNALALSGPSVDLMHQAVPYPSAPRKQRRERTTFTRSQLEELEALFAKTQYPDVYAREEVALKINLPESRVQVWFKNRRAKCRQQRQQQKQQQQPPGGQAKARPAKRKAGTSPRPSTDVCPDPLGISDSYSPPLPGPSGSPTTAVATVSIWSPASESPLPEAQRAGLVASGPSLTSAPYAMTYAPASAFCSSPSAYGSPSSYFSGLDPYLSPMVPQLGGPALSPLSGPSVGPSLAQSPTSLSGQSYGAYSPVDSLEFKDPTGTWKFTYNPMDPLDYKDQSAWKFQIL
Another experiment concerns the target ETV1 (Homo sapiens, UniProt P50549 1-477). Conditions: protein: recombinant; tags: N-terminal GST; dsDNA, one strand shown. Summed up: as §1

HSF1, sequence (Q00613 whole entry): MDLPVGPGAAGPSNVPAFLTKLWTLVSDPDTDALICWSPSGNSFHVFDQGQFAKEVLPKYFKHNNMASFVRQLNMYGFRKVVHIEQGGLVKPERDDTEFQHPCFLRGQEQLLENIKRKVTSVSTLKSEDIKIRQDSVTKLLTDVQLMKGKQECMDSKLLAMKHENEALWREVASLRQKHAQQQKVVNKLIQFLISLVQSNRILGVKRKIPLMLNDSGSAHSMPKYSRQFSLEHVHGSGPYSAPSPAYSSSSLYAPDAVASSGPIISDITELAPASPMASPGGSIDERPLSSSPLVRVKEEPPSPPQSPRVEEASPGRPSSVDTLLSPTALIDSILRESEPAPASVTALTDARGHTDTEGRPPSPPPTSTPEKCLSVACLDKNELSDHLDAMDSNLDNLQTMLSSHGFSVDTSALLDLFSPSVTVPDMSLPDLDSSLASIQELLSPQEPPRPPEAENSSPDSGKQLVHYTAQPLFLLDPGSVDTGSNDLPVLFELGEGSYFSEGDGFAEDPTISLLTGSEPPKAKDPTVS
ELF1, sequence (P32519 whole entry): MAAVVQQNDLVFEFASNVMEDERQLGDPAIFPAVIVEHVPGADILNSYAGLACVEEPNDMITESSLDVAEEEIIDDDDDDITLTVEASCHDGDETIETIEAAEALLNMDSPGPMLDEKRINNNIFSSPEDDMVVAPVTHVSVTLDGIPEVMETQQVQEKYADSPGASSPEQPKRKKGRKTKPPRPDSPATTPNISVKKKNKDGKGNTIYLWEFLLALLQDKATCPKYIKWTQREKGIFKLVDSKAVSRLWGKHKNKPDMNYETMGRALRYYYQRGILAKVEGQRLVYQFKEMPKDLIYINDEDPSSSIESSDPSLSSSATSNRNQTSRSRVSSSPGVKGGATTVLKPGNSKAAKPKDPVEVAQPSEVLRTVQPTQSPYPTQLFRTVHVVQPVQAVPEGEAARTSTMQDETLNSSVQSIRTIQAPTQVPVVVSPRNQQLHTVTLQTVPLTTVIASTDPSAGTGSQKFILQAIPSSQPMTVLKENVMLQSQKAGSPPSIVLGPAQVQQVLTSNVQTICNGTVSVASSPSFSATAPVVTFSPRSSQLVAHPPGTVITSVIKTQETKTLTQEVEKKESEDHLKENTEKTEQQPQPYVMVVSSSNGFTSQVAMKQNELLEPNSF
ETV1, sequence (P50549 whole entry): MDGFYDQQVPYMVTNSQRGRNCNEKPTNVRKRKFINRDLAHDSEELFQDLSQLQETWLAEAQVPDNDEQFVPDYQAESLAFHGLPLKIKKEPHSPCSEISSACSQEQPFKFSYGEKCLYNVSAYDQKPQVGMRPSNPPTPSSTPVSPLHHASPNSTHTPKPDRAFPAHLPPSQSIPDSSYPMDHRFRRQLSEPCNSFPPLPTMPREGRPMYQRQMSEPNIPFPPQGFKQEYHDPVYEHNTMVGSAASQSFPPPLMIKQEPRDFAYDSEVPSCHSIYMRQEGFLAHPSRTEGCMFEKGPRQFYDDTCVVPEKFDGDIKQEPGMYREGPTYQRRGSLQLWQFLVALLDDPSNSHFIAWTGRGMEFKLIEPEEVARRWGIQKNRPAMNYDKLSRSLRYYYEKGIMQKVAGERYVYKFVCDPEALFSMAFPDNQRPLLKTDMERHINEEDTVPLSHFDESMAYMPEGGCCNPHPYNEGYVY

In the case of TCCAAA, the binding signal with FLI1 is 1.08 fold enrichment (6-mer frequency, TF over GST control); with ELK1 it was 1.18 fold enrichment (6-mer frequency, TF over GST control); with GABPA it was 1.31 fold enrichment (6-mer frequency, TF over GST control); with ERG it was 1.19 fold enrichment (6-mer frequency, TF over GST control); with ELF1, 1.18 fold enrichment (6-mer frequency, TF over GST control); with EHF, 1.1 fold enrichment (6-mer frequency, TF over GST control). Moreover, the binding signal with SPI1 is 1.12 fold enrichment (6-mer frequency, TF over GST control); with SPIB, 1.17 fold enrichment (6-mer frequency, TF over GST control); in the experiment with ELK3 it was 1.17 fold enrichment (6-mer frequency, TF over GST control); in the experiment with FEV it was 1.18 fold enrichment (6-mer frequency, TF over GST control); with ETV5 it was 1.12 fold enrichment (6-mer frequency, TF over GST control); with HSF1, 1.3 fold enrichment (6-mer frequency, TF over GST control). The binding signal is 1.11 fold enrichment (6-mer frequency, TF over GST control) with SPIC; 1.25 fold enrichment (6-mer frequency, TF over GST control) with ELF4; 1.17 fold enrichment (6-mer frequency, TF over GST control) with ELK4; 1.01 fold enrichment (6-mer frequency, TF over GST control) in the experiment with ETV2; 1.16 fold enrichment (6-mer frequency, TF over GST control) in the experiment with ELF3; 1.26 fold enrichment (6-mer frequency, TF over GST control) in the experiment with CRX. Further, the binding signal in the experiment with ETV1 is 1.1 fold enrichment (6-mer frequency, TF over GST control).
